Test results reported in PubChem BioAssay (NCATS).
Inconclusive results are not listed. Calls of active or inactive are those of the source. Calls follow the shape of the dose curve; as a rule, active = well fitted curve in the direction sought with a large enough effect; inconclusive = small, poorly fitted or top-dose-only effect, or another doubt; inactive = no such curve, though single readings can be large; an effect the other way counts as inactive or inconclusive.

Tests used:
[1] = Cell Viability - LYMP2-002 (AID 977); also: series mostly up to about 92 µM
Summary of the method: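 Luminescent ATP readout (CellTiter-Glo, 30 min room temperature) after 24 h compound exposure at 37 C of a human lymphoblastoid line, 2500 cells/well. AC50 values derived by standard Hill fitting of qHTS concentration-response data.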

[2] = Cell Viability - LYMP2-006 (AID 978); also: series mostly up to about 92 µM; nearly all actives have a fitted effect of over 60% in size
Summary of the method: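 Cells are seeded at 2500 per well and rested 5 hr at 37 C. Compounds are added across a concentration series for 24 hr at 37 C, after which ATP is quantified by luciferase luminescence.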

[3] = Cell Viability - LYMP2-008 (AID 980); also: nearly all actives have a fitted effect of over 60% in size
Summary of the method: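 Human lymphoblastoid cells (2500/well) were plated, held 5 hr at 37 C, then exposed to compounds for 24 hr at 37 C in complete medium. Intracellular ATP was read by CellTiter-Glo luminescence; AC50 from Hill-fitted concentration-response.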

[4] = Cell Viability - LYMP2-010 (AID 981); also: nearly all actives have a fitted effect of over 55% in size
Summary of the method: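 Human lymphoblastoid LYMP2-010 cells (2500/well) were preincubated 5 hr at 37 C, then exposed to compounds for 24 hr at 37 C in complete medium. Intracellular ATP was measured by CellTiter-Glo luminescence after 30 min at room temperature; AC50 from Hill-fitted concentration-response.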

[5] = Cell Viability - LYMP2-012 (AID 982);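 also: cellular ATP by luciferase luminescence where a drop means cytotoxicity; cells exposed to compound for one day before reading; nearly all actives have a fitted effect of over 55% in size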
[6] = Cell Viability - LYMP2-014 (AID 983); also: series mostly up to about 92 µM; nearly all actives have a fitted effect of over 50% in size
Summary of the method: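 Human lymphoblastoid cells (2500/well) were pre-incubated 5 hr at 37 C, then exposed to compounds in complete medium for 24 hr at 37 C. Intracellular ATP was read by CellTiter-Glo luminescence after 30 min at room temperature; AC50 from Hill fits.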

[7] = Cell Viability - LYMP2-016 (AID 984); also: nearly all actives have a fitted effect of over 55% in size
Summary of the method: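 Cells were seeded at 2500 per well and rested 5 hr before a 24 hr compound exposure at 37 C. Viability was then gauged as cellular ATP by luciferase luminescence, with AC50 values fitted to the Hill equation.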

[8] = Cell Viability - LYMP2-018 (AID 985); also: nearly all actives have a fitted effect of over 50% in size
Summary of the method: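 Human lymphoblastoid cells (2500/well) were pre-incubated 5 hr at 37 C, then exposed to compounds for 24 hr at 37 C in complete medium. Viability was read as intracellular ATP by CellTiter-Glo luminescence; AC50 values came from Hill-equation fits.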

[9] = Cell Viability - LYMP2-024 (AID 988); also: nearly all actives have a fitted effect of over 60% in size
Summary of the method: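 Human lymphoblastoid cells (2500/well) in complete medium were preincubated 5 hr at 37 C, then exposed to compounds for 24 hr at 37 C. Intracellular ATP was read by CellTiter-Glo luminescence; AC50 from Hill-equation fits of concentration-response data.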

[10] = Cell Viability - LYMP2-026 (AID 989); also: nearly all actives have a fitted effect of over 50% in size
Summary of the method: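 Human lymphoblastoid cells (2500/well) in complete medium were preincubated 5 hr at 37 C, then exposed to compounds for 24 hr at 37 C. Cellular ATP was read by CellTiter-Glo luminescence; AC50 from Hill-equation fits of concentration-response data.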

[11] = Cell Viability - LYMP1-002 - Assay at 24 hr (AID 993)
Summary of the method: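 Human lymphoblastoid LYMP1-002 cells, 2500/well in complete medium, were treated with compounds for 24 h at 37 C; intracellular ATP was read by CellTiter-Glo luminescence. AC50 values came from Hill-equation fits of qHTS concentration-response data.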

[12] = Cell Viability - LYMP1-002 - Assay at 40 hr (AID 994); also: nearly all actives have a fitted effect of over 60% in size
Summary of the method: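 Human lymphoblastoid cells, 2500/well in complete medium, were preincubated 5 hr at 37 C, then exposed to compounds for 40 hr at 37 C. Intracellular ATP was read by CellTiter-Glo luminescence after 30 min at room temperature; AC50 from Hill-equation fits.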

[13] = target: Glutathione peroxidase 1 (Homo sapiens) (UniProt P07203); assay: Primary qHTS Assay for Inhibitors of Recombinant Selenoprotein Glutathione Peroxidase 1 (GPX1) (AID 1845191); also: nearly all actives have a fitted effect of over 65% in size
Chain of Glutathione peroxidase 1 (Homo sapiens) (P07203 whole entry, looked up): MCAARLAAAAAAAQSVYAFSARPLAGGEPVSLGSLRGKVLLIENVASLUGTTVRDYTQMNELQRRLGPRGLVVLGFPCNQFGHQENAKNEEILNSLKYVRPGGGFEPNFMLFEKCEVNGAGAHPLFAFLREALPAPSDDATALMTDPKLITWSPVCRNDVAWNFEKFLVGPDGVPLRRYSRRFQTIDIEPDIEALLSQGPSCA
Summary of the method: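 Recombinant GPX1 (10 nM final) was preincubated with compound for 30 min at room temperature, then reacted with 1 mM GSH, 0.5 mM CHP, 0.5 mM NADPH and 100 nM glutathione reductase; NADPH fluorescence (340/450 nm) was read at 0 and 15 min.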

Measured: Potency

CC(C)(c1ccc(OCC2CO2)cc1)c1ccc(OCC2CO2)cc1 (stereo not drawn)
not listed: [13]
inactive: all other assays above

CN(C(=O)Cc1ccccc1)[C@H](CN1CCCC1)c1ccccc1
inactive: [13]
